Laboratory results taken from PubChem BioAssay (EPA / NIEHS).
“And” between values parts separate entries of the source, which are not always exact repeats. Equal entries are not always repeated. The source made the active and inactive calls. How the source made its calls: active means hit-call score of the fitted dose curve at least 0.9, where 1 is the maximum; inactive means score below 0.9.

The compounds below were run on Human Leukocyte Antigen - DR isotype (HLADR), HLA-DRA (gene 3122) (assay: BSK_3C_HLADR: BioMAP Diversity Plus: 3C Assay for Human Leukocyte Antigen - DR isotype (HLADR) Biomarker Activity (AID 2283019;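 on outcome: ELISA of cell-surface HLA-DR on HUVEC 24 h after dosing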)). Details: primary human endothelial cells (HUVEC); actives raise or lower the signal.
How it was run: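 HUVEC, 3C stimulation, 24 h post-dose; HLA-DR by ELISA; bidirectional curve fit vs DMSO baseline; gain or loss of signal scored.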

Compound	outcome	AC50
CCOC(=O)CC(=O)C(F)(F)C(F)(F)F	inactive	–
CCN(CC)c1ccc(C=O)c(O)c1	–	32.9 µM (active)
FC(F)(F)C(F)(F)C(F)(F)CC1CO1 (centres undefined)	inactive	–
OCC(O)CC(F)(F)C(F)(F)C(F)(F)C(F)(F)F (centres undefined)	inactive	–
OC(O)C(F)(F)C(F)(F)F	inactive	–
NC(O)(C(F)(F)F)C(F)(F)F	inactive	–
FC(F)(F)C(F)(F)C(F)(F)C(F)(F)C(F)(F)C(F)(F)CC[Si](Cl)(Cl)Cl	inactive	–
O=C=NCc1cccc(CN=C=O)c1	inactive	–
Cc1cc(O)c(C(C)(C)C)cc1C(C)(C)C	–	3.17 µM (active)
NC(=O)C(F)(F)C(F)(F)C(F)(F)F	inactive	–
C=CC(=O)OCC(F)(F)C(F)(F)C(F)(F)COC(=O)C=C	–	14 µM (active) and 12.3 µM (active)
Cc1ccc(S(=O)(=O)C(I)I)cc1	–	1.15 µM (active)
COC(F)(C(F)F)C(F)(F)F (centres undefined)	inactive	–
CC1=CC2C3C=CC(C3)C2C1C (centres undefined)	inactive	–
O=S(=O)(O)CCC(F)(F)C(F)(F)C(F)(F)C(F)(F)F	inactive	–
O=S(=O)(OCC(F)(F)F)C(F)(F)C(F)(F)C(F)(F)C(F)(F)F	inactive	–
O=C(O)C(F)(F)C(F)(F)C(F)(F)C(=O)O	inactive	–
OCC(F)(F)C(F)(F)C(F)(F)C(F)(F)C(F)(F)C(F)(F)CO	inactive	–
O=C=Nc1cccc2c(N=C=O)cccc12	inactive	–
CC(C)(C)c1cc(CCC(=O)NCCCCCCNC(=O)CCc2cc(C(C)(C)C)c(O)c(C(C)(C)C)c2)cc(C(C)(C)C)c1O	inactive	–
CCN(CC)c1ccc2c(c1)Oc1cc(N(CC)CC)ccc1C21OC(=O)c2ccccc21	–	10 µM (active)
O=C(F)C1(F)C(F)(F)C(F)(F)C(F)(F)C(F)(F)C1(F)F	inactive	–
Cc1cnccn1	inactive	–
Nc1cc([N+](=O)[O-])cc(Cl)c1O	inactive	–
OCCCC(F)(F)C(F)(F)C(F)(F)C(F)(F)C(F)(F)C(F)(F)C(F)(F)C(F)(F)F	–	19.4 µM (active) and 43.2 µM (active)
O=C(O)C(F)(F)C(F)(F)C(F)(F)OC(F)(F)F	inactive	–
CCN=C1C=CC(=C(c2ccc(N(CC)CC)cc2)c2ccc(N(CC)CC)cc2)c2ccccc21	–	1.95 µM (active) and 1.7 µM (active)
O=C(O)CCC(F)(F)C(F)(F)C(F)(F)F	inactive	–
CCN(CC)c1ccc(C=O)cc1	inactive	–
